Screening data from PubChem.
In the library only some 8% were active in any assay of this set; here they are far more common.
SARS PLpro yeast: SARS-CoV PLP inhibition in yeast; AID 485353; Potency, µM (series often up to 32.9 µM), without a hit: at the highest dose activity, positive = growth rescue, actives largely listed as activators; 330,000 compounds, 0.19% hits; S. cerevisiae expressing SARS-CoV PLpro, growth rescue; calls by dose curve; note: potency is the fitted concentration of half-maximal effect; 0% is about no effect; nearly all actives have a fitted effect of over 55% in size
Lassa entry inh: blocks Lassa virus binding to or entry into cells. 300,000 compounds, 1.2% hits. Potency, µM (doses to about 37.9 µM), for inactives: top-dose activity change, negative = inhibition, hits mostly inhibitors. Lassa virus pseudotype entry inhibition, cell reporter. AID 540256; calls by dose curve; tested in HEK293 cells; note: potency is the fitted concentration of half-maximal effect; % is set by controls: 0 for no effect and ±100 for the full control effect; nearly all actives have a fitted effect of over 50% in size
FMDV inh: antivirals against foot and mouth disease virus; AID 1159524; Potency, µM (highest dose often 57.9 µM), for inactives: top-dose activity change, negative = inhibition, hits mostly inhibitors; FMDV antiviral cell-based qHTS; 410,000 compounds, 1.2% hits; calls by dose curve; tested in HEK293T cells; note: read-out not given here; potency is the fitted concentration of half-maximal effect; % is set by controls: 0 for no effect and ±100 for the full control effect; nearly all actives have a fitted effect of over 45% in size
Marburg entry inh: Marburg virus entry inhibition. Potency, µM (titrated, usually from 37.8 µM), for the others: at the top dose activity change, negative = inhibition, actives largely listed as inhibitors. AID 540276. Marburg virus pseudotyped entry inhibition, cell reporter. 300,000 compounds, 1.8% hits; calls by dose curve; tested in HEK293 cells; note: potency is the fitted concentration of half-maximal effect; % is set by controls: 0 for no effect and ±100 for the full control effect
HCV inhibitor: blocks hepatitis C virus. Huh7.5.1 HCVcc-Cre infection, luciferase reporter, 44 h. Potency, µM (doses to about 41.8 µM), for inactives: top-dose activity change, negative = inhibition, hits mostly inhibitors. 340,000 compounds, 3.4% hits. AID 651820; active = well fitted inhibition curve with a large enough effect; inconclusive = small, poorly fitted or top-dose-only effect, or another doubt; inactive = no such curve, though single readings can be large or run the other way; note: potency is the fitted concentration of half-maximal effect; % is set by controls: 0 for no effect and ±100 for the full control effect
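Infectious HCVcc-Cre (~0.5 moi) was added to cells just after compound, with cells seeded 4 h earlier at 1,000 per well. Luciferase activity after 44 h culture reported infection; substrate was incubated 15 min at room temperature before reading.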
HCMV antiviral: human cytomegalovirus inhibition; HFF cells, HCMV-luciferase reporter, 72 h; hits give low values; activity change, negative = inhibition, % at 57.5 µM; 410,000 compounds, 4.5% hits; in the data active = activity change below about -60%; inconclusive = no clear call, values can overlap the other calls; inactive = above about -39%; note: % is set by controls: 0 for no effect and ±100 for the full control effect
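Human foreskin fibroblasts infected with luciferase-reporter HCMV at MOI 1 PFU/cell, compounds at two doses. Luciferase measured 72 h post infection; normalized to buffer-only basal and Salinomycin (10uM) controls.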
Active calls of the source: *; ? = inconclusive; . = no result shown; [ ] = remark or other dose.

SMILES | SARS PLpro yeast | Lassa entry inh | FMDV inh | Marburg entry inh | HCV inhibitor | HCMV antiviral
Cc1ccc(NC(=O)C(CC(C)C)NS(=O)(=O)c2ccc3c(c2)oc(=O)n3C)c(C)c1 (stereo unspecified) | . | -3.5%[46.1 µM] | -5.5% | 3.9%[46.1 µM] | . | -11.9
Cc1ccc(C(=O)NNC(=O)c2ccccc2OCc2c(C)noc2C)cc1 | -3.9% | 5.7% | 7.4% | 3.55µM* | 1.2% | 2.5
CC[n+]1c(/C=C/C=C/N(C(C)=O)c2ccccc2)sc2ccccc21 | -0.9% | -27.6% | ? | ? | ? | ?
O=C(Nc1cccc(Cl)c1)c1ccc(OC(=S)N2CCOCC2)cc1 | -1.9% | 0.2% | 8.7% | -21.5%[46.1 µM] | 12.6µM* | ?
COc1ccc(N=C2S/C(=C\c3cc(C)n(C)c3C)C(=O)N2CC(C)C)cc1 | -10.5% | -8.2% | -18.9% | -24.7% | 10µM* | 31.3
COc1ccc(C(=O)Nc2ccc3oc(Cc4ccc(Cl)cc4)nc3c2)cc1OC | -4.9% | . | ? | 0.0% | 11.2µM* | -23.2
Cc1ccc(C)c(N(CC(=O)Nc2cc(Cl)ccc2Oc2ccccc2)S(C)(=O)=O)c1 | 0.5% | ? | -24.0% | 12.6µM* | 1.0% | 4.1
COc1ccc(-c2cc(N)n(S(=O)(=O)c3c(F)c(F)c(F)c(F)c3F)n2)cc1OC | -22.8% | ? | ? | 2.31µM* | ? | -102.3*
COc1cccc2cc(/C(=N/O)c3ccc(Br)cc3)oc12 | 0.0% | -22.4% | -19.0% | -29.4% | -28.9% | -65.9*
CCCN(C(=O)COC(=O)CCOc1ccccc1C)c1c(N)n(Cc2ccccc2)c(=O)[nH]c1=O | ? | . | -10.7% | . | 1.9% | 20.6
CCCN1C(=O)/C(=C/c2ccc(N3CCOCC3)cc2)NC1=S | 7.9% | . | -15.6% | . | -20.5% | -4.9
CSc1ncc(C(=O)N2CCN(c3cccc(C(F)(F)F)c3)CC2)c(C)n1 | . | 4.6%[46.1 µM] | -18.5% | . | . | -27.7
O=C(OCC1OC(OC(=O)c2cc(O)c(O)c(OC(=O)c3cc(O)c(O)c(O)c3)c2)[C@@H](OC(=O)c2cc(O)c(O)c(OC(=O)c3cc(O)c(O)c(O)c3)c2)C(OC(=O)c2cc(O)c(O)c(OC(=O)c3cc(O)c(O)c(O)c3)c2)C1OC(=O)c1cc(O)c(O)c(OC(=O)c2cc(O)c(O)c(O)c2)c1)c1cc(O)c(O)c(OC(=O)c2cc(O)c(O)c(O)c2)c1 (stereo partly specified) | . | 11.2µM* | . | 0.353µM* | . | .
O=C(c1ccc2c(c1)OCO2)N(Cc1cc2ccc(F)cc2nc1N1CCC(O)CC1)CC1CCCO1 (stereo unspecified) | . | . | -6.9% | . | . | .
CC1=[N+](C)c2ccc3ccccc3c2C1(C)C | -10.6% | ? | ? | ? | ? | -84.3*
O=C(CCc1ccc(S(=O)(=O)N2CCOCC2)cc1)N/N=C/c1ccc(F)cc1F | 3.4% | ? | 14.9% | ? | 31.4% | 0.6
COc1ccc(OC)c(NC(=O)c2nc(S(=O)(=O)Cc3ccc(F)cc3)ncc2Cl)c1 | . | ? | 22.4µM* | ? | . | -97.2*
COc1ccc(NC(=O)CSc2n[nH]c(-c3ccccn3)n2)cc1 | -0.8% | . | 4.1% | ? | ? | -17.3
COC(=O)C1=C(C(=O)OC)[C@@H]2N(C)c3ccccc3[C@@]23CCC(=O)N(CCCOC(C)C)C3=N1 | . | . | . | -9.7%[14.2 µM] | . | .
COc1ccccc1NC(=O)c1nc(S(=O)(=O)Cc2ccccc2)ncc1Cl | -3.0% | ? | 28.2µM* | ? | ? | -112.8*
C[C@]12CCC(=O)C[C@@H]1CC[C@@H]1[C@@H]2CC[C@@]2(C)[C@H]1CC[C@]2(C)O | 2.0% | . | . | . | . | .
CC(=O)NC(c1ccc(F)c(F)c1)c1nc(-c2cnc3ccccc3c2)cs1 (stereo unspecified) | . | . | 16.8% | . | . | -24.2
CNC(=O)c1ccccc1NC(=O)c1cccc(S(=O)(=O)N2CCCCC2)c1 | 0.3% | -17.6% | 2.7% | 0.8%[46.1 µM] | -11.9% | -38.1
O=C1/C(=C/c2ccc(O)c([N+](=O)[O-])c2)SC(=S)N1Cc1ccccc1 | -0.8% | 22.3%[46.1 µM] | ? | -22.3%[46.1 µM] | 7.8% | -60.9*
CCOc1cc(-c2ccc(OC(=O)c3ccc(C)cc3)c(OC)c2)cc(=O)c2c(C)oc(C)c12 | . | 6.0%[46.1 µM] | 25.1µM* | 20.8%[46.1 µM] | . | 106.0
SMILES | SARS PLpro yeast | Lassa entry inh | FMDV inh | Marburg entry inh | HCV inhibitor | HCMV antiviral
O=C(O)c1ccc2c(c1)C(=O)N([C@H](Cc1ccc3ccccc3c1)C(=O)O)C2=O | 5.0% | . | . | . | . | .
N/C(=N\OC(=O)COc1ccccc1Cl)c1ccccn1 | -12.9% | 7.31µM* | -10.1% | ? | 33.8% | -11.3
CCOc1ccc(CNC(=O)C2CCCN(S(=O)(=O)N3CC(C)CC(C)C3)C2)cc1OC (stereo unspecified) | -4.8% | . | 0.9% | . | -1.1% | -3.1
COc1ccc([C@H]2CC(=O)C=C(c3cc(Cl)ccc3C)C2)cc1 | -8.5% | . | -21.7% | . | -22.3% | -35.8
O=C(Nc1cccc(Cl)c1)Nc1ccc2nccnc2c1 | -2.1% | . | 7.7% | . | ? | -76.5*
CCCOc1ccccc1C(=O)N1CCCCC1CCN1CCCCC1 (stereo unspecified) | . | 5.7%[46.1 µM] | 3.3% | ? | . | -69.6*
COc1cc(OC)c2c(-c3cccc(-c4ccc(O)cc4)c3)cc(=O)oc2c1 | 1.5% | . | ? | . | ? | -13.7
CNC(=O)c1ccc(-c2sc3nc(N4CCOCC4)c4c(c3c2N)CCCC4)o1 | -8.8% | -2.5% | ? | -14.7% | 11.2µM* | -11.0
Cn1cc(CN2CCC(CO)CC2)c(-c2ccc(Oc3ccccc3)cc2)n1 | -0.8% | -12.1%[46.1 µM] | -3.8% | ? | -11.8% | ?
CCS(=O)(=O)c1ncc(Cl)c(C(=O)N2CCN(c3ccc(OC)cc3)CC2)n1 | . | ? | 31.6µM* | ? | . | -98.6*
CC(C)Cn1c(=O)c2ccccc2n2c(CCC(=O)Nc3cccc(Cl)c3)nnc12 | . | . | -9.5% | -3.7%[46.1 µM] | . | -37.1
CCOC(=O)C1=C(CN2CCN(c3cccc(OC)c3)CC2)NC(=O)NC1c1ccc(OC)cc1 (stereo unspecified) | . | -13.5%[46.1 µM] | -22.0% | . | . | 5.9
OC(COC(c1ccc(Cl)cc1)c1ccc(Cl)cc1)CN1CCN(c2ccccn2)CC1 (stereo unspecified) | -29.4% | ? | ? | ? | 8.91µM* | 10.6
O=C(COc1ccccc1C(=O)c1cnn(-c2ccccc2)c1)Nc1ccccc1 | -32.1% | -25.6% | 0.0% | ? | ? | 43.3
Clc1ccc(-n2nnnc2-c2cnc(-c3ccncc3)nc2-c2cccs2)cc1 | -25.1% | ? | -1.8% | ? | 22.4µM* | -62.1*
Cc1cnc(-n2ncc(C(=O)NCc3ccncc3)c2C(C)C)nc1-c1ccc(F)cc1 | . | . | -20.6% | . | . | .
COc1ccc(OC)c(NC(=O)CSc2n[nH]c(-c3ccccc3Cl)n2)c1 | . | -16.8%[46.1 µM] | 0.0% | . | . | -10.0
Cc1ccc(/C=N/n2c(COc3ccccc3)n[nH]c2=S)o1 | -0.1% | . | -8.9% | . | 7.2% | -90.4*
CC(C)c1csc(CN2CCC(N3CCC(C(=O)NCC4CCCO4)CC3)CC2)n1 (stereo unspecified) | -0.7% | -2.9%[46.1 µM] | -8.0% | 27.8%[46.1 µM] | -1.0% | ?
O=c1c2ccccc2ncn1-c1cccc(Br)c1 | 2.1% | ? | 0.1% | -1.7%[46.1 µM] | 9.7% | 1.0
O=C1/C(=C/c2ccccc2O)SC(=S)N1Cc1cccnc1 | ? | 10.5% | 31.6µM* | -3.9% | -0.6% | -78.0*
